Experimental data: PubChem BioAssay (NCATS)
Records with an inconclusive call do not appear. A number with no mark means an inactive call. The call rests on the fitted dose curve; in most records, active means well fitted inhibition curve with a large enough effect; inconclusive means small, poorly fitted or top-dose-only effect; inactive means flat fitted curve, though single readings scatter. Where a SMILES comes first, the peptide text is derived from it. Bridges are numbered along the chain shown (N, C = ends). [ ]: non-standard residue; d: D form. NMeY = CN[CH](Cc1ccc(O)cc1)C(=O)O

Target: Calcium and integrin-binding protein 1 (Homo sapiens) (UniProt Q99828)
Sequence (Q99828 whole entry, looked up): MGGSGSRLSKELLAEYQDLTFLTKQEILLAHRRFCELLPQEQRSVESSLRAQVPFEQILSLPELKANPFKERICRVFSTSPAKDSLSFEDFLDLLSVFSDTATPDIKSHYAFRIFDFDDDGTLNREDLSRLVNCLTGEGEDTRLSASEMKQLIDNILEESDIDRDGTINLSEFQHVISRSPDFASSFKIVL
Assay: Primary qHTS for Identification of Calcium Integrin Binding Protein 1 (CIB1) Competitor (AID 1508620);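 further: GST tagged CIB1 binding a fluorescein labelled alphaIIb integrin peptide tracer; top concentration of the series differs between compounds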
Settings: CIB1-GST / FITC-alphaIIb peptide fluorescence polarization; series mostly up to 114 µM; activity change, negative = inhibition: at the top concentration
Source text: Assay Provider: Ulhas P. Naik, PhD Sidney Kimmel Medical College Thomas Jefferson University, Philadelphia, PA Primary function of platelets is to maintain hemostasis. At the site of vascular injury, platelets adhere to adhesive proteins such as collagen and von Willebrand factor. Adherent platelets are activated and generate soluble platelet agonists such as thrombin, ADP and thromboxane A2. Following exposure of circulating platelets to these agonists, results in platelet shape change, granule secretion and activation of platelet integrin alphaIIb-beta3. Ligand binding to activated integrin alphaIIb-beta3 triggers outside-in signaling, leading to platelet aggregation, stabilization of platelet plug, and clot retraction. Upon atherosclerotic plaque rupture also causes platelet plug formation, which underlies a number of cardiovascular diseases such as myocardial infraction and stroke. A number of anti-platelet drugs such as aspirin, clopidogrel, prasugrel, vorapaxar, and eptifibatide are currently available to prevent the thrombotic complications. However, these anti-platelet agents have several limitations including inherent variability in individual responses, developing resistance, and serious bleeding side effects. For these reasons they are not suitable for long-term protection. Based on the experiences with current anti-platelet drugs, it appears that the most useful therapeutic approach is to intersect the secondary responses such as integrin outside-in signaling or recruitment of platelets by TxA2 and secreted ADP. Compounds, which can largely preserve the primary hemostatic function of platelets but inhibit secondary response will be most desired therapeutic agents for treatment of cardiovascular disease. CIB1 is a calcium integrin binding protein, which specifically interact with the alphaIIb subunit of integrin alphaIIb-beta3. Binding of CIB1 to alphaIIb regulates the outside-in signaling in platelets, which is needed for thrombus stabilization and thrombus growth. […] Therefore, we propose that discovery of a small molecule that can prevent the association of CIB1 and alphaIIb-beta3 will be a potential anti-platelet agent that can block the thrombus formation without undue effect on hemostasis. Reference: [1] Naik MU, Nigam A, Manrai P, et al. CIB1 deficiency results in impaired thrombosis: the potential role of CIB1 in outside-in signaling through integrin alpha IIb beta 3. J Thromb Haemost.
PROTOCOL TABLES SEQUENCE No. (1, 2, 3, etc.); […] (e.g., Cells, Incubation, Reagent, etc.); VALUE and DESCRIPTION. 1; Reagent; 3 uL; Protein or buffer (4/3x) 2; Compound; 46 nL; Control inhibitor / compound library 3; Time; 15 min; Room temperature incubation 4; Reagent; 1 uL; Fluorescent labeled peptide (4x) 5; Time; 1000 rpm; Centrifuge 6; Time; 15 min; Room temperature incubation 7; Detection; Ex 480/ Em 540; ViewLux Fluorescence Read NOTES (numbers refer to sequence above) 1; Protein Mixture: C1B1-GST (final concentrations of 1 uM). […] 3; Room temperature incubation. 4; Fluorescent Labeled Peptide: FITC-aIIb (final concentration of 100 nM). Sequence of alphaIIb peptide: Acetyl-[…]-FITC (purity is 95.83%). 5; Centrifuge 1000 rpm (164 g) for 15 seconds. 6; Room temperature incubation. 7; ViewLux Fluorescent Polization Read: excitation = 480(20) / emission = 540(25) S and P; FITC Dichroic mirror.
On the % scale 0 is the no-effect control and ±100 the full control effect.

SMILES	activity change, negative = inhibition
C/C1=C\CCC(C)CCO[C@@H]2O[C@H](CO[C@@H]3OC[C@H](O)[C@H](O)[C@H]3OC1=O)[C@@H](O)[C@H](O)[C@H]2O (stereo not given in full)	-4.14% [at 57.7 µM]
COc1ccc(C(=O)n2c(C)c(Cc3cccc(O[C@@H](C)C(=O)O)c3)c3cc(OC(F)(F)F)ccc32)cc1	-16%
C=C[C@]1(C)C=C2CCC3C(C)(CCC[C@@]3(C)C(=O)O)C2CC1 (stereo not given in full)	2.03% [at 57.7 µM]
CC(C)C(CO)Nc1nc(Nc2cc(N)cc(Cl)c2)c2ncn(C(C)C)c2n1 (stereo not given)	-0.695%
O=C(Nc1ccc(S(=O)(=O)C(F)(F)F)cc1)C1=CCN(c2ncccc2C(F)(F)F)CC1	17.4%
O=[N+]([O-])c1cn2c(n1)OCC(OCc1ccc(OC(F)(F)F)cc1)C2 (stereo not given)	-1.88%
C=C1C(=O)O[C@@H]2/C=C(\C)C(=O)/C=C/[C@](C)(O)C[C@@H](OC(=O)C(C)C)[C@@H]12	-5.18% [at 57.7 µM]
OC[C@H]1O[C@@H](O[C@H]2[C@H](OCc3ccccc3)O[C@H](CO[C@@H]3OC[C@@H](O)[C@H](O)[C@H]3O)[C@@H](O)[C@@H]2O)[C@H](O)[C@@H](O)[C@@H]1O	-2.79% [at 57.7 µM]
C=C1C[C@]23C[C@H]1[C@@H](O)C[C@H]2[C@@]12C=C[C@H](O)[C@@](C)(C(=O)O1)[C@H]2[C@@H]3C(=O)O	-0.601% [at 57.7 µM]
CC1CCC2(C(=O)O)CCC3(C)C(=CCC4C5(C)CCC(OC(=O)/C=C/c6ccccc6)C(C)(C)C5CCC43C)C2C1C (stereo not given)	0.715% [at 30.2 µM]
Cc1cn(C2C=CC(CO)O2)c(=O)[nH]c1=O (stereo not given)	2.6%
COC(=O)CC1CC(c2ccc(O)cc2)=NO1 (stereo not given)	3.98%
CCCC(=O)C1CCN(c2ncnc3c2CN(C(=O)c2ccc(-c4ccccc4)cc2)CC3)CC1	0.9%
COc1ccc(Cl)c(Nc2nc3ccccc3nc2NS(=O)(=O)c2cccc(NC(=O)C(C)(C)N)c2)c1	-18.5%
CCO[C@@H]1OC(=O)C[C@@H]1NC(=O)[C@@H]1CCCN1C(=O)[C@@H](NC(=O)c1ccc(N)c(Cl)c1)C(C)(C)C	-3.94%
C=C1C[C@]23C[C@H]1CC[C@H]2C1=C[C@H]2OC(=O)[C@@](C)([C@H]1[C@@H]3C(=O)O)[C@H]2O	-10.1% [at 57.7 µM]
CN(CCc1ccc(Nc2ncc(-c3cccnc3)s2)cc1)Cc1ccccc1	2.46%
COC(=O)CCC(=O)OC[C@]1(C)CCC[C@@]2(C)C3CC[C@]4(C)C=CC3(CCC12)C4 (stereo not given in full)	5.12% [at 57.7 µM]
CNC12CC3C[C@@](C)(C1)C[C@](C)(C3)C2	-1.87%
Cn1ncnc1COc1nn2c(-c3cc(F)ccc3F)nnc2cc1C(C)(C)C	-2.94%

SMILES	activity change, negative = inhibition
CC1CC[C@]2(C(=O)O)CC[C@]3(C(=O)O)C(=CCC4[C@@]5(C)CC[C@H](OC6OC(C)C(O)C(OC7OC(CO)C(O)C(O)C7O)C6O)C(C)(C)C5CC[C@]43C)C2C1C (stereo not given in full)	3.04% [at 30.2 µM]
C[C@@H]1CCC/C=C/[C@H]2CC(=O)C[C@@H]2[C@@H](O)/C=C/C(=O)O1	0.0135%
CC(=O)O[C@H]1C(=O)[C@@]2(C)[C@H]([C@H](OC(=O)c3ccccc3)[C@]3(O)C[C@H](OC(=O)[C@H](O)[C@@H](NC(=O)c4ccccc4)c4ccccc4)C(C)=C1C3(C)C)[C@]1(OC(C)=O)CO[C@@H]1C[C@@H]2O	3.7% [at 30.2 µM]
CC(Nc1ncnc2nc[nH]c12)c1cc2cccc(Cl)c2c(=O)n1-c1ccccc1 (stereo not given)	2.89%
C/C=C/c1ccc2oc(-c3ccc(O)c(OC)c3)c(C)c2c1	2.26%
CCn1c(=O)c(-c2ccn[nH]2)cc2c(C)nc(N)nc21	0.815%
COc1nc2sc(C(=O)NC3CC3)c(N)c2c(C)c1Cl	-7.8%
Cc1c(F)cc(C(=O)NC2CC2)cc1-c1c(F)cn2c(C(C)(C)C)nnc2c1F	-4.24%
COc1cccc(-c2cc(NCc3ccc4c(c3)OCO4)nc(N)n2)c1	2.65%
C/C=C/c1ccc2c(c1)[C@@H](C)[C@H](c1ccc(O)cc1)O2	2.49%
COc1ccc(C2(O)CCC(N3CC[C@@H](NC(=O)CNC(=O)c4cccc(C(F)(F)F)c4)C3)CC2)cn1 (stereo not given in full)	4.55%
CC(=O)OCC1(O)CCC2C(COC3OC(CO)C(O)C(O)C3OC(=O)/C=C/c3ccc(O)cc3)=COC(OC(=O)CC(C)C)C21 (stereo not given)	-0.45% [at 30.2 µM]
Nc1nc2c(c(N3CCNCC3)n1)CCC1=C2[C@@H]2CCCC[C@@H]2O1	6.81%
CCC(C)C1NC(=O)C2CCCN2C(=O)C(NC(C)=O)C(C)OC(=O)C(Cc2ccc(OC)cc2)N(C)C(=O)C2CCCN2C(=O)C(C(C)C)NC1=O (stereo not given) (Ac-TPIVP[NMeY](Me); ester 1-C; configuration not given here)	-6.97% [at 30.2 µM]
C=CC(C)(C)c1[nH]c2cc3c(cc2c1CC1NC(=O)C2=CCCN2C1=O)C=CC(C)(C)O3 (stereo not given)	-0.0061% [at 57.7 µM]
CC1=CC(=O)C(=C(C)C)CC2C1CCC2(C)O (stereo not given)	-3%
C[C@@H]1O[C@@H](O[C@@H]2[C@@H](O)[C@@H](O[C@]3(CO)O[C@H](CO)[C@@H](O)[C@@H]3OC(=O)/C=C/c3ccc(O)cc3)O[C@H](CO)[C@H]2OC(=O)/C=C/c2ccc(O)cc2)[C@H](O)[C@H](O)[C@H]1O[C@@H]1O[C@@H](C)[C@H](O[C@@H]2OC[C@](O)(CO)[C@H]2O)[C@@H](O)[C@H]1O	0.266% [at 30.2 µM]
C=C1CC[C@H]2[C@@](C)(CCC(O)[C@@]2(C)CO)[C@@H]1CCC1=CCOC1=O (stereo not given in full)	-4.52% [at 57.7 µM]
CCC(C)C(=O)OC1CC(O)C23C4OCC5(C(O)CC2C1(C)C(O)O4)C3C(=O)C(O)C1(C)C(O)(c2ccoc2)CC2OC251 (stereo not given)	4.85% [at 30.2 µM]
C=C(C(=O)O)C1CC(O)C2(C)CCCC(=C)C2C1 (stereo not given)	3.78%
